Our source for the AC50 and activity, negative = inhibition values is PubChem BioAssay AID1851 (National Center for Advancing Translational Sciences (NCATS), 2009).

The structures appear in SMILES notation. Hit rate of the full screen: of about 16,000 compounds, about 4,000 (25%) were called active. Inconclusive results (about 26%) are left out. Calls follow the shape of the dose curve; as a rule, active = well fitted curve in the direction sought with a large enough effect; inconclusive = small, poorly fitted or top-dose-only effect, or effect the other way; inactive = no such curve, though single readings can be large or run the other way. A selection follows.
% is scaled to controls: 0 for no effect and ±100 for the full control effect.

Chain of Cytochrome P450 2C9 (Homo sapiens) (P11712 whole entry, looked up): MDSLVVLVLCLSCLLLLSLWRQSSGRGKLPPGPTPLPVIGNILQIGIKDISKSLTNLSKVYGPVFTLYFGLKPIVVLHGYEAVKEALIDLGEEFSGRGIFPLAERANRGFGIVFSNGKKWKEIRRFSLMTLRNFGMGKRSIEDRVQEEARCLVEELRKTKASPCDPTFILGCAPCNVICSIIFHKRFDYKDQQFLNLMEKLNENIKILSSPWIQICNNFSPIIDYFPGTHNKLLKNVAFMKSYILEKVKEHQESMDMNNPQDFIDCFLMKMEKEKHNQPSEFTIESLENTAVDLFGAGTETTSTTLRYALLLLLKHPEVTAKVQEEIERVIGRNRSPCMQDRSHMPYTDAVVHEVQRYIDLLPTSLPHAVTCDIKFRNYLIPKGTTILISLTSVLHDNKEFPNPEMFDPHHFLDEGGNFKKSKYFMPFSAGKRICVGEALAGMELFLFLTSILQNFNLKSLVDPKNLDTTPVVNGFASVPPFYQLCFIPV

This experiment has as its target Cytochrome P450 2C9 (Homo sapiens) (UniProt P11712). The experiment can be described thus: Cytochrome panel assay with activity outcomes. The following applies: recombinant CYP, pro-luciferin dealkylation, luminescence, p450-cyp2c9; series mostly up to 57.1 µM.
In the case of `CCc1c(O)nc2sc3ccccc3n2c1=O`, the AC50 is 3.16 µM (active).

Turning to `CC#C[C@]1(O)CC[C@H]2[C@@H]3CCC4=CC(=O)CCC4=C3[C@H](c3ccc(N(C)C)cc3)C[C@@]21C`, the AC50 result is “inactive”.

Turning to `CC(=O)Nc1cccc(C(=O)OC(C(=O)c2ccc(C)c(C)c2)c2ccccc2)c1` (centres undefined), the AC50 is 3.98 µM (active).

Turning to `Cc1ccc(-c2c(C)sc(NC(=O)C3C4CCC(O4)C3C(=O)O)c2C(=O)OC(C)C)cc1` (centres undefined), the AC50 entry was “inactive”.

With `CN1CCc2c(c3ccccc3n2C)C1`, the AC50 entry is “inactive”.

Regarding `O=C(O)C1CCCN1C(=O)OCc1ccccc1` (centres undefined), the AC50 entry is “inactive”.

As to `O=C(Cn1cc(C(F)(F)F)ccc1=O)N1CCN(S(=O)(=O)c2ccccc2)CC1`, the AC50 result was “inactive”.

In the case of `CCCC(=O)Nc1c2c(nn1-c1ccc(C)cc1C)CSC2`, the concentration at half-maximal activity (AC50) is 14.1 µM (active).

Turning to `Cc1cc(C)cc(-n2c(O)c(C=NC3CCS(=O)(=O)C3)c3ccccc3c2=O)c1` (centres undefined), the AC50 was 4.47 µM (active).

For `Cc1c(Cl)c(S(N)(=O)=O)cc(S(N)(=O)=O)c1NC(=O)c1ccc(Cl)cc1`, the activity, negative = inhibition was -6.54% [at 11.4 µM] (inactive).

With `c1cncc(-c2cccnc2)c1`, the AC50 entry is “inactive”.

For the compound `CCOC(=O)CC(Nc1nc(N2CCOCC2)nc(N2CCOCC2)n1)c1ccccc1Cl` (centres undefined), the AC50 is 4.47 µM (active).

As to `Cc1ccc(C(=O)NNC(=O)CSc2nnc3c(n2)[nH]c2ccc(F)cc23)cc1`, the AC50 was 5.62 µM (active).

Consider `CCc1nnc(NC(=O)c2cc(-c3ccccc3)nn2-c2ccccc2)s1`, for which the AC50 was 8.91 µM (active).

For the compound `CCN=C(Nc1cccc(F)c1)SC1CC(=O)N(c2ccc(OC)cc2)C1=O` (centres undefined), the AC50 is 6.31 µM (active).

With `O=c1c(-c2ccc(F)c(F)c2)nc2cncnc2n1Cc1ccccc1Cl`, the AC50 was 5.01 µM (active).

`Cc1cccc(CNc2ncncc2-c2ccccc2Cl)c1`: the activity, negative = inhibition was 7.19% [at 2.29 µM] (inactive).

On to `Cc1ccc(-n2ncc3c(=O)n(CC(=O)NCC4CCCO4)cnc32)cc1` (centres undefined), for which the AC50 result is “inactive”.

`COc1cccc(-c2cc(NCc3cccs3)ncn2)c1`: the activity, negative = inhibition was -10.2% [at 2.29 µM] (inactive).

As to `CN(C)Cc1ccccc1-c1ccc2ncnc(NCc3ccccc3)c2c1`, the activity, negative = inhibition is -7.5% [at 2.29 µM] (inactive).

With `COC(=O)[C@@]1(Cc2ccc(F)cc2)[C@H]2c3cc(C(=O)N(C)C)n(Cc4ccc(C(F)(F)F)nc4)c3C[C@H]2CN1C(=O)c1ccccc1`, the AC50 was 25.1 µM (active).

With `CCn1c(CCNC(=O)c2ccc(Cl)cc2Cl)n[nH]c1=S`, the AC50 entry was “inactive”.

On to `COc1cc(=O)n(C)c2c(OC[C@@H](O)C(C)(C)O)cccc12`, for which the AC50 result is “inactive”.

`Cc1cccc(NC(=O)c2ccc([N+](=O)[O-])o2)n1`: the AC50 entry is “inactive”.

With `Cc1cnc(CNc2nc(-c3ccccc3C(F)(F)F)nc3ccccc23)cn1`, the activity, negative = inhibition is -16.4% [at 2.29 µM] (inactive).

Take `CCN(CC)C[C@@H](O)c1ccc2ccc3ccccc3c2c1`: the activity, negative = inhibition is -3.91% [at 11.4 µM] (inactive).

Take `CCOC(=S)NC(=O)c1sc2ccccc2c1Cl`: the AC50 was 0.0631 µM (active).

For the compound `N#Cc1cccc(-c2cc(-n3ccnc3)ncn2)c1`, the activity, negative = inhibition was -5.24% [at 2.29 µM] (inactive).

Regarding `Cc1noc(C)c1-c1cncnc1N(C)Cc1ccco1`, the activity, negative = inhibition is 17.6% [at 2.29 µM] (inactive).

Regarding `O=C(O)c1[nH]c2c([N+](=O)[O-])cc([N+](=O)[O-])cc2c1C(=O)O`, the AC50 was 3.16 µM (active).

Turning to `C/C(CCN1CCCCc2nc(C)c(C)cc21)=N\O[C@@H](C)CN1CCCCc2nc(C)c(C)cc21`, the activity, negative = inhibition is 7.62% [at 11.4 µM] (inactive).

Turning to `CN1CCN(c2ncc3nc(-c4cccs4)c(=O)n(CCc4ccccc4)c3n2)CC1`, the AC50 result is “inactive”.

For the compound `CC1(C)N=C(N)N=C(N)N1c1cccc(OCc2cccc([N+](=O)[O-])c2)c1`, the activity, negative = inhibition is -1.87% [at 11.4 µM] (inactive).

For the compound `CC(=O)OC[C@H]1O[C@@H](O/N=C2/[C@H]3O[C@@H]3[C@@H](O)[C@H]3[C@H]2CCn2c(=O)n(-c4ccccc4)c(=O)n23)[C@H](OC(C)=O)[C@@H](OC(C)=O)[C@@H]1OC(C)=O`, the activity, negative = inhibition was 10.3% [at 11.4 µM] (inactive).

On to `Cc1cnc(CNc2ncncc2-c2ccccc2C)cn1`, for which the activity, negative = inhibition is 3.37% [at 2.29 µM] (inactive).

Take `CN1CCCC[C@@H]1CCN1CCCCC1`: the activity, negative = inhibition was -2.28% [at 11.4 µM] (inactive).

On to `C[N+]1(CCC(=O)c2ccco2)CC2CCC(CC2)C1` (centres undefined), for which the activity, negative = inhibition is 6.14% [at 11.4 µM] (inactive).

Turning to `O=c1c(-c2cccc(Cl)c2)nc2cncnc2n1-c1ccccc1`, the AC50 was 10 µM (active).

For the compound `COc1ccc(-c2nc3cnc(Nc4ccccc4)nc3n(CCC#N)c2=O)cc1`, the AC50 entry is “inactive”.

Take `O=C(O)C1=CCNCC1`: the AC50 result was “inactive”.

As for `CC(C)CCNc1ncnc2[nH]ncc12`, the activity, negative = inhibition is 6.22% [at 11.4 µM] (inactive).

For `CN(C)CCCn1c2c3ccccc3ccc2c2oc(=O)c3ccccc3c21`, the activity, negative = inhibition is -5.42% [at 11.4 µM] (inactive).

As for `COc1ccc(CCC(C)Nc2cccc(F)c2)cc1` (centres undefined), the AC50 was 12.6 µM (active).

As for `FC(F)(F)c1ccccc1-c1cncnc1NCc1cccnc1`, the activity, negative = inhibition is 6.26% [at 2.29 µM] (inactive).

In the case of `COc1ccc(CNc2ccnc(-c3ccc4c(c3)OCO4)n2)c(OC)c1`, the activity, negative = inhibition was -25.6% [at 2.29 µM] (inactive).

As for `O=C1C(Cc2ccccc2)C(c2ccccc2)N1c1ccccc1` (centres undefined), the AC50 is 7.08 µM (active).

As to `COc1ccc(C2C(C#N)=C(N)OC3=C2C(=O)CC(C)(C)C3)c([N+](=O)[O-])c1OC` (centres undefined), the AC50 is 1 µM (active).

As to `COc1cccc(OC)c1C(=O)Nc1cc(C)on1`, the AC50 entry is “inactive”.

Consider `COc1ccccc1C(=O)NCCn1cc(SCC(=O)Nc2nnc(C)s2)c2ccccc21`, for which the AC50 was 2.24 µM (active).

Regarding `CCOC(=O)N1CCN(C(=O)C(CC)n2nc(C)c3sc4ccccc4c3c2=O)CC1` (centres undefined), the concentration at half-maximal activity (AC50) was 3.16 µM (active).

In the case of `C[C@@](N)(Cc1ccc(O)cc1)C(=O)O`, the AC50 entry was “inactive”.

Consider `O=C1C(=O)c2ccccc2C(O)=C1C1CCC(c2ccc(Cl)cc2)CC1` (centres undefined), for which the AC50 was 2 µM (active).

For the compound `COc1ccc(-c2cc(C(=O)Nc3nc4c(C)cccc4s3)c3ccccc3n2)cc1OC`, the AC50 is 2.51 µM (active).

`c1ccc2nc(C3=NCCN3)ccc2c1`: the AC50 entry is “inactive”.

`O=C(Oc1ccccc1)N1CCC2(CC1)CN(c1ccccn1)C2`: the AC50 entry was “inactive”.

Take `COCC(=O)N1CCC[C@@]2(CCN(C(=O)Nc3cccc(F)c3)C2)C1`: the AC50 entry is “inactive”.

On to `COC(=O)C/C=C\[C@H](C)[C@H](CO)NS(=O)(=O)c1ccc(C)cc1`, for which the activity, negative = inhibition was 0.902% [at 11.4 µM] (inactive).

As to `COc1ccc([C@@H]2CC(=O)c3c(O)cc(O[C@H]4O[C@@H](CO[C@H]5O[C@@H](C)[C@@H](O)[C@@H](O)[C@@H]5O)[C@@H](O)[C@@H](O)[C@@H]4O)cc3O2)cc1O`, the activity, negative = inhibition is 9.98% [at 25.6 µM] (inactive).

`N#Cc1ccccc1Sc1ccccc1N`: the AC50 is 5.01 µM (active).

Turning to `CN1CCN(c2ncc3nc(-c4ccccc4)c(=O)n(CCc4ccccc4)c3n2)CC1`, the AC50 is 3.16 µM (active).

`Cc1cccc(CNc2cc(-c3ccccc3Cl)ncn2)c1`: the activity, negative = inhibition is 4.64% [at 2.29 µM] (inactive).

On to `C#CCCCO/N=C1/[C@H]2O[C@@H]2[C@@H](O)[C@H]2[C@H]1CCn1c(=O)n(C)c(=O)n12`, for which the activity, negative = inhibition is 4.28% [at 11.4 µM] (inactive).

Turning to `CCOCC(=O)Nc1c(C(=O)Nc2ccccc2OC)oc2ccccc12`, the AC50 result was “inactive”.

Regarding `S=C(Nc1ccc2c(c1)Cc1ccccc1-2)Nc1ccc2c(c1)Cc1ccccc1-2`, the activity, negative = inhibition was 1.69% [at 11.4 µM] (inactive).

With `COC(=O)[C@@]1(Cc2ccc(F)cc2)[C@@H]2[C@@H](CC(=O)[C@H]2CC(=O)C(=O)N(C)C)CN1C(=O)c1ccccc1`, the AC50 was 20 µM (active).

As for `CC(C)NC[C@H](O)c1ccc2ccccc2c1`, the AC50 entry is “inactive”.

In the case of `O=C(O)c1ccc2c(c1)C(=O)N(C(Cc1ccc(O)cc1)C(=O)O)C2=O` (centres undefined), the AC50 entry is “inactive”.

For the compound `CNc1ncncc1-c1ccc(C(=O)N(C)C)cc1`, the activity, negative = inhibition was -6.73% [at 2.29 µM] (inactive).

Consider `COc1ccc(/C=C2/S/C(=N/N=C3\CC4CCC3(C)C4(C)C)NC2=O)cc1` (centres undefined), for which the AC50 was 8.91 µM (active).

In the case of `COc1ccc(Oc2ncc3nc(-c4ccc(Cl)cc4)c(=O)n(C)c3n2)cc1`, the AC50 entry is “inactive”.

Regarding `Cc1ccc(S(=O)(=O)NC(=O)CSc2nc3ccccc3s2)cc1`, the AC50 is 2.51 µM (active).

In the case of `Cc1cccc(-c2c3c(=O)n(C)c(=O)n(C)c3cn2C2CCCCC2)c1`, the half-maximal activity concentration (AC50) is 10 µM (active).

As to `COCC(=O)N1CCC[C@@]2(CCN(C(c3ccccc3)c3ccccc3)C2)C1`, the AC50 entry was “inactive”.

For `CNC(=O)[C@H]1O[C@H](n2cnc3c(NCc4cccc(I)c4)ncnc32)[C@@H](O)[C@@H]1O`, the AC50 entry is “inactive”.

`C[C@@H]1/C=C\CC(=O)OC[C@H]2O[C@@H](C=C[C@@H]2O)[C@H](C)/C=C\CC(=O)OC1`: the activity, negative = inhibition was -2.72% [at 11.4 µM] (inactive).

On to `O=S(=O)(c1ccccc1)N1CCC2(CCN(Cc3nccs3)CC2)CC1`, for which the AC50 result is “inactive”.

In the case of `COc1cc(C(=O)NC(=S)Nc2ccc3oc(=O)ccc3c2)cc(OC)c1OC`, the AC50 entry is “inactive”.

With `CCCCC(=O)NNC(=S)NC(=O)c1cccc([N+](=O)[O-])c1`, the AC50 is 10 µM (active).

Consider `Cc1n[nH]c(=O)nc1NCc1ccccc1Cl`, for which the AC50 entry is “inactive”.

With `Cc1cccc(C)c1OC[C@@H](N)C(C)C`, the AC50 result is “inactive”.

As to `CN(C)c1ncnc2ccc(-c3ccccc3C(F)(F)F)cc12`, the activity, negative = inhibition was -18.7% [at 2.29 µM] (inactive).

For the compound `COc1ncc2ncc(=O)n(Cc3cccs3)c2n1`, the AC50 entry was “inactive”.

As to `COC(=O)C1=C(C)OC(N)=C(C#N)C1c1cc(OC)ccc1OC` (centres undefined), the AC50 was 5.01 µM (active).

Take `CCn1c(SCC(=O)N2CCOCC2)nc2oc3c(Cl)cc(Cl)cc3c(=O)c2c1=O`: the AC50 is 3.98 µM (active).

As to `COc1ccc(NC(=O)CCOc2ccccc2)cc1`, the AC50 was 11.2 µM (active).

With `CS(=O)(=O)Nc1cccc(-c2ccc3ncnc(NC4CCNCC4)c3c2)c1`, the activity, negative = inhibition is -5.87% [at 2.29 µM] (inactive).

On to `Cc1ccc(-n2c3c(c(=O)[nH]c2=O)C(NS(=O)(=O)c2ccc(C)cc2)(C(F)(F)F)C(=O)N3)cc1` (centres undefined), for which the AC50 entry is “inactive”.

`COC(=O)c1ccccc1NC(=O)CSc1nnc(C(CO)NC(=O)c2ccccc2Cl)n1C` (centres undefined): the AC50 entry is “inactive”.

As for `COc1ccc(NC(=O)COc2ccc(CNCCCN3CCOCC3)cc2OC)cc1`, the AC50 result is “inactive”.

With `COc1ccc2[nH]cc(CCNc3ncnc4ccc(-c5ccc(C(=O)N(C)C)cc5)cc34)c2c1`, the AC50 was 0.251 µM (active).

On to `CCOC(=O)C1=C(C)NC(C)=C(C(=O)OC)[C@@H]1c1cccc([N+](=O)[O-])c1`, for which the AC50 is 0.316 µM (active).

As for `CO[C@@H]1COC(=O)C/C=C\[C@@H](C)COC(=O)[C@H](Cc2ccccc2)NC(=O)C/C=C\[C@H]1C`, the activity, negative = inhibition was -17.6% [at 11.4 µM] (inactive).

As for `Cc1cc(NC(=O)Nc2ccc(N(C)C)cc2)c2cc(F)cc(F)c2n1`, the AC50 is 6.31 µM (active).

Regarding `O=c1c(-c2cccs2)nc2cnc(N3CCNCC3)nc2n1Cc1cccs1`, the AC50 is 12.6 µM (active).
